# Results reported in PubChem BioAssay (NCATS).
# Active and inactive are the calls of the source. Calls follow the shape of the dose curve; as a rule, active = well fitted curve in the direction sought with a large enough effect; inconclusive = small, poorly fitted or top-dose-only effect, or another doubt; inactive = no such curve, though single readings can be large or run the other way.
# Target: Thyrotropin receptor (Homo sapiens) (UniProt P16473)
# Test: qHTS Assay for Antagonists of the Thyroid Stimulating Hormone Receptor (AID 488980)
# Conditions: TSHR-expressing cells, cAMP antagonist read-out; series mostly up to 57.5 µM
# Source text: TSH is an alpha/beta heterodimeric glycoprotein hormone secreted from the anterior pituitary gland which belongs to the glycoprotein hormone family. The actions of TSH are mediated by a seven-transmembrane receptor, which upon TSH binding couples preferentially to the G-alpha (s) protein (Gs), resulting in activation of adenylate cyclase and increase in cyclic adenosine 3', 5' monophosphate (cAMP). The TSH receptor (THSR) is mainly expressed in thyroid follicular cells and regulates their growth and function. This cell based assay was conducted on a TSHR transfected HEK 293 cell line, measuring cAMP stimulation using antibody-based Homogeneous Time Resolved Fluorescence (HTRF).
# Our goal is to identify small molecules that will inhibit (antagonize) the thyroid-stimulating hormone receptor (TSHR), a member of the 7 transmembrane-spanning receptor (7TMR) family of cell surface receptors. TSHR-mediated hyperthyroidism is important in thyroid pathology. The development of small molecule antagonists of TSHR may lead to therapeutic approaches for TSHR-mediated hyperthyroidism caused by constitutively activating mutations or stimulating auto-antibodies associated with Graves' disease. Graves' disease is the leading cause of hyperthyroidism and is caused by autoantibodies that stimulate TSHR (TsAbs) causing thyroid growth and unregulated overproduction of thyroid hormones and existing treatments have liabilities (agranulocytosis). In addition, TSHRs are known to be expressed in multiple extrathyroidal tissues including bone, brain, kidney, testis, fat and cells of the immune system but the role of the TSHR in these tissues is not clear. Therefore, TSHR antagonists/inverse agonists could be used as probes of extrathyroidal TSHR function. Finally, TSHR inverse agonists, which are a subclass of antagonists that inhibit agonist-independent (or basal or constitutive) TSHR signaling, could be used to inhibit TSH-independent signaling in patients with recurrent or metastatic thyroid cancer who are receiving thyroid hormone to suppress TSH.
# An anti cAMP antibody contains a fluorescent cryptate tag (excitation 337 nm; emission 620 nm) and the acceptor is cAMP-d2 (excitation 620 nm; emission 665 nm). When antibody and cAMP-d2 interact and are excited by a 337 nm light, a FRET occurs resulting in emission at 665 nm. The assay is competition between cAMP-d2 and cAMP (from the cell lysate). The homogeneous protocol allows for one step dispense after stimulation that is automation friendly.
# Step, Parameter, Value, Description
# 1, Cells, 3 uL, 2000 TSHR freshly harvested cells/well 1536 TC treated White solid bottom plate (Cells resuspended in 10 mM HEPES buffered HBSS and 70 uM RO 20-1724)
# 2, Compound, 23 nL, Libraries and controls
# 3, Compound, 1 uL, EC80 TSH (4 nM final)
# 5, Reagent, 2 uL, cAMP antibody diluted 1:20 in lysis buffer
# 6, Time, 30 minutes, Room temperature
# 7, Detector, HTRF settings, Viewlux
# Chain of Thyrotropin receptor (Homo sapiens) (P16473 whole entry, looked up): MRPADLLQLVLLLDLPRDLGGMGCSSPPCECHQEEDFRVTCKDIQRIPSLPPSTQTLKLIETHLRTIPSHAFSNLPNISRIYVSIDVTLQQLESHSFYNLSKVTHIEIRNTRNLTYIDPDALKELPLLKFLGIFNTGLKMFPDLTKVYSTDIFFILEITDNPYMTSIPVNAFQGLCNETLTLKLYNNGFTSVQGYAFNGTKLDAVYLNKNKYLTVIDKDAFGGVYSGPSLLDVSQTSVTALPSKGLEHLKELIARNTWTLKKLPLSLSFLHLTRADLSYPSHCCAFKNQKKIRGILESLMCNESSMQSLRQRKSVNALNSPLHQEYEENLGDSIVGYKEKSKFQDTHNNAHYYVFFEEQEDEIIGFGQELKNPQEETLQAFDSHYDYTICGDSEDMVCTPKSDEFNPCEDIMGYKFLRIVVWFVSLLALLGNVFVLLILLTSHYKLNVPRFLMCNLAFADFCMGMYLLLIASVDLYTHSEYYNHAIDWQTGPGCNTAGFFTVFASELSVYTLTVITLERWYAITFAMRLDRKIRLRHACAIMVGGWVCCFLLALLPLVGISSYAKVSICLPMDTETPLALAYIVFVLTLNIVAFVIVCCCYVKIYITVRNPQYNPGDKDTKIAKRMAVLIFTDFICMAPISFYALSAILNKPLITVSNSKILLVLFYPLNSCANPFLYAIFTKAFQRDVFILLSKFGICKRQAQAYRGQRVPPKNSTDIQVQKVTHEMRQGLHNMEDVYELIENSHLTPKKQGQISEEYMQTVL
row,Structure (SMILES),outcome
1,O=C(OC1CCN(CCCl)CC1)C(c1ccccc1)c1ccccc1,inactive
2,CCc1c(C(=O)OC)ncc2[nH]c3cc(OC)c(OC)cc3c12,inactive
3,CC1Cc2cc3c(cc2C(c2ccc(N)cc2)=NN1)OCO3 (stereo not given),inactive
4,CCCN1CCc2cc(O)cc3c2C1Cc1ccc(O)c(O)c1-3 (stereo not given),inactive
5,NCC#Cc1ccccc1,inactive
6,CCCN1CCC[C@@H](c2cccc(C#N)c2)C1,inactive
7,C#CCN(C)C(C)Cc1ccccc1 (stereo not given),inactive
8,CCC(CO)NC(=O)[C@@H]1C=C2c3cccc4[nH]cc(c34)C[C@H]2N(C)C1 (stereo not given in full),inactive
9,CCCCN1C2CCC1CC(OC(c1ccc(F)cc1)c1ccc(F)cc1)C2 (stereo not given),inactive
10,C[C@]12CC[C@H](OS(=O)(=O)O)CC1=CCC1C2CC[C@]2(C)C(=O)CC[C@@H]12 (stereo not given in full),inactive
11,Oc1cc2c(cc1O)[C@H]1c3ccccc3CNC1CC2 (stereo not given in full),inactive
12,C[C@@H]1O[C@@H](O[C@H]2C[C@@H](O)[C@]3(CO)[C@H]4[C@H](O)C[C@]5(C)[C@@H]([C@@H]6COC(=O)C6)CC[C@]5(O)[C@@H]4CC[C@]3(O)C2)[C@H](O)[C@H](O)[C@H]1O,inactive
13,C[N+]1(C)C2CC(OC(=O)C(CO)c3ccccc3)CC1C1OC12 (stereo not given),inactive
14,C=CCN1CCc2cccc3c2C1Cc1ccc(O)c(O)c1-3 (stereo not given),inactive
15,CCNC(=O)[C@H]1O[C@@H](n2cnc3c(N)ncnc32)[C@H](O)[C@H]1O,inactive
16,CCCN(CCC)[C@@H]1CCc2c(F)ccc(O)c2C1,inactive
17,C[C@H]1OC[C@@H](C[N+](C)(C)C)O1,inactive
18,CCN1C[C@]2(C)CC[C@H](O)[C@@]34[C@@H]5C[C@@H]6[C@@H](OC)C[C@@](O)(C5[C@H]6O)[C@@H](C[C@@H]23)[C@@H]14,inactive
19,C[C@]12CC[C@@H](O)CC1CCC1C2CC[C@]2(C)C(=O)CC[C@@H]12 (stereo not given in full),inactive
20,CN1CCC23CCCC[C@H]2C1Cc1ccc(O)cc13 (stereo not given in full),inactive

row,Structure (SMILES),outcome
1,COc1cc(C=C(C#N)C#N)cc(O)c1O,inactive
2,CC(C)(O)C1C2OC(=O)C1[C@]1(O)C[C@H]3O[C@]34C(=O)O[C@H]2[C@]14C (stereo not given in full) (tested in a mixture with another compound),inactive
3,N#CC(=Cc1ccc(O)c(O)c1)C(N)=S,inactive
4,COc1ccc2c(c1O)-c1cccc3c1C(C2)N(C)CC3 (stereo not given),inactive
5,CN1C[C@@H](CS(=O)(=O)N(C)C)C[C@@H]2c3cccc4c3c(cn4C)C[C@H]21,inactive
6,C[C@H]1C2Cc3ccc(O)cc3[C@]1(C)CCN2CC1CC1,inactive
7,CC(C)[C@@]1(NC(=O)[C@@H]2C[C@@H]3c4cccc5[nH]cc(c45)C[C@H]3N(C)C2)O[C@@]2(O)C3CCCN3C(=O)[C@H](Cc3ccccc3)N2C1=O (stereo not given in full),inactive
8,C=CCN1CC[C@@]2(C)c3cc(O)ccc3CC1[C@@H]2C,inactive
9,C[C@]12CC[C@H]3[C@@H](CCC4C[C@H](O)CC[C@@]43C)[C@@H]1CC[C@@H]2O (stereo not given in full),inactive
10,COc1ccc2c3c1O[C@H]1C(=O)CC[C@@]4(O)C(C2)N(CC2CC2)CCC314 (stereo not given in full),inactive
11,Oc1ccc2c3c1O[C@H]1[C@@H](O)CC[C@@]4(O)C(C2)N(CC2CCC2)CCC314 (stereo not given in full),inactive
12,CCCN(CCC)C(=O)Cc1c(-c2ccc(Cl)cc2)nc2c(Cl)cc(Cl)cn12,inactive
13,CCCN1CCc2cccc3c2C1Cc1ccc(O)c(O)c1-3 (stereo not given),inactive
14,NNCc1cccc(O)c1,inactive
15,CCCN1CCCC(c2cccc(O)c2)C1 (stereo not given),inactive
16,CCCN1CCC[C@@H]2Cc3n[nH]cc3C[C@H]21,inactive
17,C/C=C(/C)C(=O)O[C@H]1C(C)=C2C([C@@H]1OC(=O)CCCCCCC)[C@@](C)(OC(C)=O)C[C@@H](OC(=O)CCC)[C@@]1(O)[C@H]2OC(=O)[C@@]1(C)O (stereo not given in full),inactive
18,CCCC[N+]1(C)C2CC(OC(=O)C(CO)c3ccccc3)CC1C1OC12 (stereo not given),inactive
19,COC(=O)C(N)CCCN=C(N)N[N+](=O)[O-] (stereo not given),inactive
20,COc1cc(C[C@@H](C)N)c(OC)cc1I,inactive
